# Assay outcomes: PubChem, several laboratories
# This is a sample that favours compounds with a hit; in the whole collection about 4.9% have one here.
# Calb FLC – C. albicans growth modulation with fluconazole; C. albicans CaCi-2 (fluconazole-resistant clinical isolate) + fluconazole, Alamar Blue growth, 48 h; growth inhibition, % (test concentration not listed); 300,000 compounds, 0.57% hits; AID 1979;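 active means growth inhibition above about 58% in most replicates, limit read from the data, passing the limit was not always enough; inconclusive means exactly half the replicates above a set limit; inactive means most replicates below a set limit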;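 further: all wells also contain fluconazole at 8 µg/ml as a sub-toxic cotreatment; 0% = median of DMSO wells and 100% = median of geldanamycin control wells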
# Beta cell apopt – beta cell apoptosis inhibition; INS-1E cytokine-induced death, ATP luminescence, 48 h; percent of positive-control rescue, neutral wells zero; protection from apoptosis, % (no concentration beside the values); 300,000 compounds, 0.8% hits; AID 435005;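 active means Every replicate reaches about 75%, or at least half do and their mean reaches it too, limit read from the data; inconclusive means At least half of replicates reach the limit but their mean does not; inactive means Under half of replicates reach the limit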;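 further: 0% = cytokine-treated negative control wells and 100% = positive control rescue; higher means more ATP so stronger rescue from cytokine killing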
# Mdm2-MdmX inh – inhibitors of human Mdm2/MdmX interaction | SaOS-2 split-luciferase Mdm2/MdmX complementation, luminescence | inhibition, % at 8 µM | 330,000 compounds, 3% hits | AID 485346;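 active means inhibition of at least 50% at 8 µM in the primary screen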
# PP1 inh – counter-screen for PP5 inhibitors: inhibitors of human PP1-alpha | P62136 | purified PP1alpha, OMFP fluorescence | inhibition, % at 6.7 µM | 320,000 compounds, 0.9% hits | AID 2235;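 active means inhibition above the mean inhibition of all tested compounds plus 3 SD, computed separately for each screening campaign, cut at about 15% in these data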
# PP5 inh – inhibitors of human protein phosphatase 5 (PP5); P53041; purified PP5c, OMFP substrate fluorescence; inhibition, % at 6.7 µM; 320,000 compounds, 0.18% hits;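 active means inhibition above the campaign's mean inhibition across all tested compounds plus 3 SD, cut at about 9.5% in these data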;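 further: 0% = DMSO only and 100% = 100 µM cantharidin control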
# Target sequence (P53041 whole entry, looked up): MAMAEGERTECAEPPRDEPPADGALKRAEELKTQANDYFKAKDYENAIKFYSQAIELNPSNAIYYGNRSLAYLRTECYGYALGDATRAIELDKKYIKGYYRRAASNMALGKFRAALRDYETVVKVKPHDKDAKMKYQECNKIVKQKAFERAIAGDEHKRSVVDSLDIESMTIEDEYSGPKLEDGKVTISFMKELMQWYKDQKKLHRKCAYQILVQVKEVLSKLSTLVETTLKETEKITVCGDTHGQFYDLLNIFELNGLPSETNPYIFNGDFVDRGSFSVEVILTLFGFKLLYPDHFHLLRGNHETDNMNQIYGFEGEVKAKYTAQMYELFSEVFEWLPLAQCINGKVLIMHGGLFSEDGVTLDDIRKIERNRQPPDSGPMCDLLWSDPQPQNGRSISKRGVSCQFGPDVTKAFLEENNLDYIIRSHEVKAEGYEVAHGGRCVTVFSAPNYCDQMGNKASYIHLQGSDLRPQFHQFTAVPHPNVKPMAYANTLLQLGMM
# CSC inhib – cancer stem cell inhibition; cancer stem cell-like cells viability, luminescence; inhibition, % at 7.5 µM; 300,000 compounds, 1.1% hits; AID 2717; in the data active means inhibition above about 75%; inconclusive means no clear call, values can overlap the other calls; tested in HMLE shEcad cells
# PP1 inh confirm – confirmation of human PP1 phosphatase inhibitors; shares compounds with PP1 inh; purified PP1alpha, OMFP substrate fluorescence; inhibition, % at 6.7 µM; 1,900 compounds, 52% hits;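 active means mean PP1 inhibition above a set limit taken from the earlier primary screen, cut at about 15% in these data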
# PP5 counter – counter-screen for PP1 inhibitors: human PP5 phosphatase inhibition; shares compounds with PP1 inh; purified PP5c, OMFP fluorescence; inhibition, % at 6.7 µM; 1,900 compounds, 4% hits; AID 2360;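 active means mean PP5 inhibition over triplicate wells above about 9.5% taken from the earlier PP1 screen, limit read from the data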
# Mdm2 MdmX conf – confirmation of human Mdm2/MdmX interaction inhibitors | shares compounds with Mdm2-MdmX inh | Mdm2-MdmX binding, luminescent assay | inhibition, % at 8 µM | 10,000 compounds, 55% hits; in the data active means inhibition above about 40%
# FLuc counter – full-length luciferase inhibition in Mdm2/MdmX counter-screen; shares compounds with Mdm2-MdmX inh; SaOS-2 full-length luciferase counterscreen, luminescence; inhibition, % at 8 µM; 6,200 compounds, 77% hits; AID 504607;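 active means mean inhibition at 8 µM reaching about 37%, which flags the compound as non-specific, limit read from the data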;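 further: p53-null SaOS-2 cells with luciferase driven by a doxycycline-inducible promoter; compound on cells about two nights before reading with doxycycline added after day one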
# The depositor's hits bear a star; ? = inconclusive; · = not tested or not shown.
SMILES,Calb FLC,Beta cell apopt,Mdm2-MdmX inh,PP1 inh,PP5 inh,CSC inhib,PP1 inh confirm,PP5 counter,Mdm2 MdmX conf,FLuc counter
C=CCN1C(=O)C2(OCCO2)c2cc(C)ccc21,0,-6,-20,-1,1,-11,·,·,·,·
c1ccc2c(c1)ncn2-c1ccc(-c2ccnc3ncnn23)cc1,0,-1,10,-9,1,-10,·,·,·,·
O=C(CN1c2cccc3cccc(c23)S1(=O)=O)NCCc1ccc(F)cc1,·,0,21,·,·,-1,·,·,·,·
CC1CCN(Cc2c(C(=O)N/N=C/c3ccccc3O)nnn2-c2nonc2N)CC1,7,95*,69*,22*,0,·,17*,-5,80*,32
NS(=O)(=O)c1ccc(N=Nc2ccc(O)c3ncccc23)cc1,79*,121*,62*,51*,4,50,37*,-2,52*,48*
O=C(Nc1nnc(-c2cccs2)o1)c1cccc(Oc2ccccc2)c1,·,0,55*,29*,-1,63,29*,-2,31,·
O=C(NCc1cccc(Cl)c1)c1cc(COc2ccc3ncccc3c2)on1,?,66,20,0,0,27,·,·,·,·
CC1(C)CCN2CCC(C)(C)c3c(O)ccc1c32,?,111*,92*,18*,0,131*,-1,7,83*,40*
Cc1ccc(C(c2cc(Cl)c3cccnc3c2O)N2CCN(C)CC2)cc1 (stereo not drawn),88*,52,69*,27*,5,115*,11,-3,57*,32
COc1ccc2c(CC(=O)Nc3ccc(OC)nc3)coc2c1,1,3,19,3,0,2,·,·,·,·
CCCCCCCCCCCCCCCC[N+](C)(C)CC,77*,117*,92*,20*,3,101*,-11,2,81*,9
CCN(CC)C(=O)NC(c1ccc(C)c(F)c1)C(Cl)(Cl)Cl (stereo not drawn),-12,3,19,0,2,3,·,·,·,·
C=CCOC(=O)C1=C(C)NC(SCC(=O)Nc2ccc(C)c(Cl)c2)=C(C#N)C1c1ccco1 (stereo not drawn),1,5,63*,19*,1,-2,7,2,51*,46*
Cc1cc(C)nc(SCc2ccc(C(=O)N/N=C/c3cccc(O)c3O)cc2)n1,-1,95*,75*,25*,2,110*,28*,0,68*,35
N#Cc1c(-c2ccccc2)c(-c2ccccc2)nn(CC(=O)NNC(=O)Nc2ccc(Cl)c(Cl)c2)c1=O,42,7,63*,23*,6,105*,12,3,47*,36
Cc1ccc(C(C)C)c(OCC(=O)N2CCN(c3ncccn3)CC2)c1,·,0,-4,-7,1,·,·,·,·,·
CN(C)CCCN(C(=O)c1ccc(S(=O)(=O)N2CCCC2)cc1)c1nc2ccc(Br)cc2s1,-24,-6,39,0,0,5,·,·,·,·
COc1cc(C(=O)Nc2cc(C(F)(F)F)ccc2N2CCOCC2)ccc1OCC(=O)N1CCOCC1,20,3,16,-3,1,-17,·,·,·,·
COC(=O)c1[nH]c2ccc(C)cc2c1NC(=O)NC1CCCCC1,-9,3,39,1,2,-6,·,·,·,·
CNC(=O)CSc1nnc(-c2ccccc2F)n1CCc1ccccc1,0,-4,-8,-2,-1,-3,·,·,·,·
CC1=NNC(=O)/C1=C\c1cn(-c2ccccc2)nc1-c1cccs1,32,99*,83*,19*,3,81*,10,0,56*,26
Oc1c(C(c2ccccn2)N2CCC(Cc3ccccc3)CC2)cc(Cl)c2cccnc12 (stereo not drawn),105*,16,56*,73*,5,·,20*,2,38,33
COc1ccc(Nc2cc(=O)n(C3CCCCC3)c(=O)[nH]2)c(OC)c1,0,-5,9,0,0,-8,·,·,·,·
C=C1CCC[C@]2(C)C[C@H]3OC(=O)C(CNC(CC)CO)[C@H]3CC12 (stereo partly drawn),-3,-35,42,3,0,17,·,·,·,·
COc1cc2c(cc1OC)CN(c1nc(CN3CCCCC3)nc3sc4c(c13)CCCC4)CC2,14,32,53*,18*,4,21,-2,-5,44*,62*
SMILES,Calb FLC,Beta cell apopt,Mdm2-MdmX inh,PP1 inh,PP5 inh,CSC inhib,PP1 inh confirm,PP5 counter,Mdm2 MdmX conf,FLuc counter
CCOC(=O)c1csc(-c2snnc2C)n1,-2,-5,7,-2,2,-3,·,·,·,·
c1ccc(CNc2nc(-c3ccccn3)nc3ccccc23)cc1,-10,106*,78*,39*,0,50,40*,1,78*,23
c1ccc(CNc2nc(NCc3ccccc3)c3ccccc3n2)cc1,80*,114*,100*,34*,4,135*,23*,2,75*,51*
Cc1ccc(SCCc2cc[n+](CC(=O)c3ccccc3)cc2)cc1,14,-12,4,-3,-2,26,·,·,·,·
O=C(N/N=C/c1ccc(O)cc1O)c1ccc(NC(=O)C2CCCCC2)cc1,-2,?,68*,50*,2,-4,36*,-3,54*,38*
CC(C)c1ccc2c(c1)C(N1CCNCC1)Cc1ccc(F)cc1S2 (stereo not drawn),70,116*,62*,19*,3,102*,-1,-1,34,·
O=C(Nc1nc(-c2ccccn2)cs1)c1ccc(F)c(S(=O)(=O)N2CCOCC2)c1,·,89*,76*,30*,7,·,37*,2,86*,26
O=C(Nc1ccc(S(=O)(=O)Nc2nccs2)cc1)c1ccc(F)cc1,-12,0,0,-1,2,-4,·,·,·,·
Cc1ccn2c(Nc3ccc4c(c3)OCO4)c(-c3ccccn3)nc2c1,-23,0,79*,28*,4,1,47*,-2,69*,37*
COc1ccc(Cl)cc1/C=C/c1ccc2cccc(O)c2n1,11,24,50*,18*,2,58,16*,-3,1,·
COc1ccccc1Cn1c(=S)[nH]c2cc(C(=O)NCC3CCCO3)ccc2c1=O (stereo not drawn),0,-1,15,-4,-2,-17,·,·,·,·
O=C(Nc1ccccc1)N1CCCN(c2c(Cl)cncc2Cl)CC1,-5,-9,39,-6,0,-2,·,·,·,·
CCOc1cc(CNc2ccccc2)cc(Br)c1OCC(=O)NC(C)(C)C,1,19,28,0,2,35,·,·,·,·
